Counter-ions that a name gives are not always drawn.
Assays:
Test in all cases: Euclidean distance of Cell Painting phenotypic profile (signed KS, 77 features) to DMSO centroid (dimensionless distance); 5 or 10 uM (library dependent); higher = stronger phenotypic change vs DMSO (phenoactivity)
Settings in all cases: 48 h
786-O = tested on: 786-O
How it was run: (§1)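 At 10 or 5 uM, as set by the library, and 0.1% DMSO final, compounds were applied for 48 h to five cancer lines and one healthy fibroblast line. Stained cells were imaged confocally at 20X in 9 fields per well, and Harmony extracted 77 features scored as signed Kolmogorov-Smirnov statistics against vehicle wells on the same plate. Profiles underwent plate-position correction, correlation weighting and replicate averaging at the top dose. Phenoactivity is the Euclidean distance from each such profile to the median vehicle profile.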

A549 = tested on: A549
How it was run: as §1

DU145 = tested on: DU145
How it was run: as §1

FB = tested on: FB
How it was run: as §1

HEPG2 = tested on: HEPG2
How it was run: as §1

OVCAR4 = tested on: OVCAR4
How it was run: as §1

Row | Structure (SMILES) | Euclidean distance (786-O) | Euclidean distance (A549) | Euclidean distance (DU145) | Euclidean distance (FB) | Euclidean distance (HEPG2) | Euclidean distance (OVCAR4)
1 | C[C@H](NC(=O)[C@@H](O)c1cc(F)cc(F)c1)C(=O)N[C@@H]1C(=O)N(C)c2ccccc2-c2ccccc21 | 1.22 | 1.36 | 1.05 | 0.939 | 0.864 | 1.42
2 | CC(C)n1nc(-c2ccc3oc(N)nc3c2)c2c(N)ncnc21 | 3.74 | 3.47 | 2.16 | 5.4 | 2.31 | 3.52
3 | NC1(c2ccc(-c3nc4ccn5c(=O)[nH]nc5c4cc3-c3ccccc3)cc2)CCC1 | 3.5 | 2.58 | 2.67 | 3.61 | 2.59 | 2.07
4 | CC[C@H](C)C(=O)O[C@H]1CCC=C2C=C[C@H](C)[C@H](CC[C@@H]3C[C@@H](O)CC(=O)O3)[C@H]21 [Mevastatin] | 2.6 | 1.88 | 0.707 | 3.12 | 1.43 | 1.64
5 | c1cnc2cc3c(cc2n1)[C@@H]1CNC[C@H]3C1 [Varenicline Tartrate] | 0.702 | 0.985 | 0.786 | 0.802 | 0.459 | 1.05
6 | CO[C@@H](C(=O)N1Cc2[nH]nc(NC(=O)c3ccc(N4CCN(C)CC4)cc3)c2C1)c1ccccc1 | 1.39 | 1.46 | 1.66 | 1.66 | 1.25 | 1.03
7 | Cc1ccccc1C(=O)Nc1ccc(C(=O)N2CCCC(N(C)C)c3ccccc32)cc1 (centres undefined) [Mozavaptan] | 0.843 | 0.928 | 1.17 | 0.813 | 0.445 | 0.913
8 | CCOC(=O)O[C@]1(C(=O)OCCl)CC[C@H]2[C@@H]3CCC4=CC(=O)C=C[C@]4(C)[C@H]3[C@@H](O)C[C@@]21C [Loteprednol etabonate] | 1.18 | 2.23 | 1.71 | 1.66 | 0.658 | 1.81
9 | COc1cc2c(Nc3ccc(NC(=O)c4ccccc4)cc3)ncnc2cc1OCCCN1CCOCC1 | 2.71 | 3.81 | 3.11 | 2.7 | 1.92 | 3.02
10 | O=C(Nc1c[nH]nc1-c1nc2ccc(CN3CCOCC3)cc2[nH]1)NC1CC1 | 3.05 | 3.01 | 3 | 2.87 | 2.74 | 2.7
11 | Cc1cc(C(C)(C)C)cc(C)c1CC1=NCCN1 [Xylometazoline HCl] | 0.708 | 0.547 | 0.707 | 0.795 | 0.707 | 0.903
12 | CCCC1O[C@@H]2C[C@H]3[C@@H]4CCC5=CC(=O)C=C[C@]5(C)[C@H]4[C@@H](O)C[C@]3(C)[C@]2(C(=O)CO)O1 (some centres undefined) [Budesonide] | 3.14 | 1.89 | 2.06 | 3.49 | 2.09 | 2.47
13 | COc1cc2nccc(Oc3ccc(NC(=O)NC4CC4)c(Cl)c3)c2cc1C(N)=O [Lenvatinib (E7080)] | 2.11 | 0.779 | 1.02 | 3.36 | 1.02 | 1.33
14 | COC(=O)N[C@H](C(=O)N1CC2(CC2)C[C@H]1c1nc(-c2ccc3c(c2)C(F)(F)c2cc(-c4ccc5[nH]c([C@@H]6[C@H]7CC[C@H](C7)N6C(=O)[C@@H](NC(=O)OC)C(C)C)nc5c4)ccc2-3)c[nH]1)C(C)C [Ledipasvir (GS5885)] | 1.65 | 1.83 | 1.33 | 1.94 | 1.09 | 1.18
15 | NC(=O)c1cn(Cc2c(F)cccc2F)nn1 [Rufinamide] | 1.34 | 1.42 | 0.931 | 1.23 | 0.473 | 1.4
16 | O=C(N/N=C/c1ccc(O)c(O)c1)c1cc2ccccc2cc1O [Dynasore] | 0.917 | 1.21 | 0.791 | 0.928 | 1.13 | 0.791
17 | Cc1ncc(C[n+]2csc(CCO)c2C)c(N)n1 [Thiamine HCl (Vitamin B1)] | 1.43 | 0.642 | 0.753 | 0.562 | 1.12 | 1.21
18 | NC(=O)N1c2ccccc2C=Cc2ccccc21 [Carbamazepine] | 1.69 | 0.483 | 1.26 | 0.984 | 1.28 | 1.59
19 | CCCCOc1ccc(OCCCN2CCOCC2)cc1 [Pramoxine HCl] | 1.3 | 0.99 | 1.08 | 0.528 | 0.51 | 1.2
20 | CC1(C)O[C@@H]2C[C@H]3[C@@H]4CCC5=CC(=O)CC[C@]5(C)[C@@]4(F)[C@@H](O)C[C@]3(C)[C@]2(C(=O)CCl)O1 [Halcinonide] | 1.46 | 2.25 | 2.18 | 2 | 0.493 | 1.78
21 | N#Cc1c(Oc2ccc(F)c(NC(=O)Cc3cccc(C(F)(F)F)c3)c2)ccc2nc(NC(=O)C3CC3)sc12 | 2.61 | 2.09 | 0.85 | 1.19 | 1.22 | 2.04
22 | c1ccc2c(c1)CCCC2C1=NCCN1 (centres undefined) [Tetryzoline] | 1.41 | 0.369 | 0.804 | 1.09 | 0.572 | 0.896
23 | Clc1ccc(C(Cn2ccnc2)OCc2csc3c(Cl)cccc23)c(Cl)c1 (centres undefined) [Sertaconazole nitrate] | 1.47 | 1.42 | 1.2 | 1.26 | 0.627 | 1.61
24 | Cc1cc(Nc2ncc(Cl)c(Nc3ccccc3S(=O)(=O)C(C)C)n2)c(OC(C)C)cc1C1CCNCC1 [Ceritinib (LDK378)] | 6.15 | 4.94 | 7.35 | 6.34 | 4.96 | 5.69
